According to PMC4336329 (PLoS ONE, 2015):
In all, about 310,000 compounds went through this assay and about 14,000 (4.5%) showed an effect of 50% or more. Effects have a minus sign here. This is one part of a sample in which strong results are shown more often than they occur.

target: human ether-à-go-go-related gene (hERG) potassium channel (human, UniProt Q12809); experiment: primary screen, population patch clamp on CHO cells stably expressing hERG; higher = less effect of the substance
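Note: peak tail current of the secondary pulse compared with the same well before compound.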

Sequence of human ether-à-go-go-related gene (hERG) potassium channel (Q12809 whole entry, looked up): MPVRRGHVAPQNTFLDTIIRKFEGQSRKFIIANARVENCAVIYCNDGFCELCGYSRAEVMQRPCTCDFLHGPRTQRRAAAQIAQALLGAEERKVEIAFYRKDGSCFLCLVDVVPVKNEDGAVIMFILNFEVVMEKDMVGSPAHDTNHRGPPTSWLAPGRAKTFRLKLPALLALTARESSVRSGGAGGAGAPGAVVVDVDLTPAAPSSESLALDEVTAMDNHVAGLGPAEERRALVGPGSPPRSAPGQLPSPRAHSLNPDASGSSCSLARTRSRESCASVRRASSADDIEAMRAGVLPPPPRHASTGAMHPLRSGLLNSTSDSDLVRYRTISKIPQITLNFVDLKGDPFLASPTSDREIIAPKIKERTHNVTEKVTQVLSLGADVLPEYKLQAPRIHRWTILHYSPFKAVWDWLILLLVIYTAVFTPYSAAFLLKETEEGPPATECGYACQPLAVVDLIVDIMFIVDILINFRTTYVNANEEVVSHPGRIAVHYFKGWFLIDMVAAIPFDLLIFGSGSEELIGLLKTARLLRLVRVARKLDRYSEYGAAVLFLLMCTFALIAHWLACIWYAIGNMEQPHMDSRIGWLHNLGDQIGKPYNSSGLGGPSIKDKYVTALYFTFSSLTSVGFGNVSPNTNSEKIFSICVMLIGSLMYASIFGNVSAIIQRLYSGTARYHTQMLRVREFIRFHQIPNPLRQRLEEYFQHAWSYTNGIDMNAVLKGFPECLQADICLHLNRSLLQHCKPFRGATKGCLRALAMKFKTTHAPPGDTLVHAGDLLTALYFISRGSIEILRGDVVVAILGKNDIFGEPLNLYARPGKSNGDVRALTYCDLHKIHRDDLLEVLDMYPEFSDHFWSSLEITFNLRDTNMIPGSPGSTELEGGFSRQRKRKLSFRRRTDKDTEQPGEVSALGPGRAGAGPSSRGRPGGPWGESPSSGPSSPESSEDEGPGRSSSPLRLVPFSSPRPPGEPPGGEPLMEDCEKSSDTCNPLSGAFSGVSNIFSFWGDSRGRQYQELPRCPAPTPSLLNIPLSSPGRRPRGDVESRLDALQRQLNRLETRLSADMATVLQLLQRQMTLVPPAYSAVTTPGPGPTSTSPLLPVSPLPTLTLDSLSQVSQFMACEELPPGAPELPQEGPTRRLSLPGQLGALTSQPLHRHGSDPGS

In order of falling “hERG current change (%, negative = inhibition) at 10uM” value:
1. COc1cc(NS(=O)(=O)c2ccc(NC(=O)/C(=C\c3ccccc3OC)NC(=O)c3ccccc3)cc2)nc(OC)n1  26.5%
2. C/C(=C\C(=S)Nc1ccccc1)Nc1ccccc1  22.4%
3. CNC(=O)N(O)C1N(/N=C/c2c(F)cccc2Cl)C(=S)SC1(C)C (stereo not drawn)  18%
4. CN(C)CCNC(=O)c1ccc2c(c1)NC(=O)c1ccccc1S2  17.3%
5. C=CCn1c(CSc2nnc(-c3ccccc3)n2C)n[nH]c1=S  16.7%
6. C=CCOc1ccc(/C=N/NC(=O)C(=O)N2CCCCCC2)cc1OC  16.5%
7. NS(=O)(=O)c1ccc(CCNS(=O)(=O)c2cccc(C(=O)O)c2)cc1  15.9%
8. COc1ccc(Cc2nc3ccc(C(=O)N(C)CCn4ccnc4)cc3o2)cc1OC  15.5%
9. O=C(Nc1ccc(Cl)cc1)c1ccc(Br)cc1F  14.4%
10. O=C(O)CCn1c(-c2ccccc2)cc2c1CCCC2=O  14.1%
11. COc1cc(C(=O)O)cc(NC(=O)c2cccs2)c1OC  13%
12. COCCn1c(C)cc2c(c1=O)C(c1ccco1)C(C#N)=C(N)O2 (stereo not drawn)  12.7%
13. CCC(=O)N1CCc2cc(S(=O)(=O)N3CCCCCC3)ccc21  12.6%
14. CCc1noc(C)c1C(=O)OCC(=O)NC(=O)c1ccccc1OC  12.5%
15. C=CCOc1ccc(/C=N/NC(=O)CN2CCOCC2)cc1OCC  12.4%
16. Cc1ccc(C2CC(=O)N3CN(c4ccc(Br)cc4)CSC3=C2C#N)o1 (stereo not drawn)  11.1%
17. CCOc1ccc(/C=N/NC(=O)CN2CCCCC2)cc1OCC  11%
18. CC1CCC2(CC1)NC(=O)N(CC(=O)N(Cc1ccccc1)C(C)(C)C)C2=O (stereo not drawn)  10.6%
19. CCOc1ccccc1CNC(=O)Cn1ccc2cc(S(=O)(=O)N3CCCCCC3)ccc21  10.4%
20. O=C(COC(=O)c1ccc(F)cc1F)Nc1ccc2[nH]c(=O)[nH]c2c1  10.3%
21. Cc1ccc(OCC(=O)N/N=C/c2cn(C)c3ccccc23)cc1  10.2%
22. CCN(CCNC(=O)CC1Oc2ccccc2NC1=O)c1ccccc1 (stereo not drawn)  9.82%
23. COCc1cc(Sc2cccc(Cl)c2Cl)nc(-c2ccccc2)n1  9.15%
24. CNC(=O)c1cccn1-c1ccsc1C(=O)OC  7.33%
25. CC1c2cccn2CCN1S(=O)(=O)c1ccccc1 (stereo not drawn)  5.9%
26. CCOc1ncccc1C(=O)N1CCN(C(c2ccccc2)c2ccccc2)CC1  5.75%
27. COc1cc(/C=N/NC(=O)CN2CCOCC2)ccc1OCc1ccccc1  5.45%
28. CCC(C)(C)NC(=O)C(c1ccc(OC)cc1)N(C(=O)CCC(=O)Nc1cc(C)on1)c1ccc(OC)c(OC)c1 (stereo not drawn)  3.38%
29. Cc1cc(C)nc(NS(=O)(=O)c2cccs2)c1  3.36%
30. CC1CCC2(CC1)NC(=O)N(CC(=O)NCc1cccs1)C2=O (stereo not drawn)  1.95%
31. COc1ccc2cc(N=Cc3nc(-c4ccc(C)cc4)oc3O)cnc2c1  1.84%
32. COc1ccc(NS(=O)(=O)c2cc3c(cc2C)N(C)CCO3)c(OC)c1  1.28%
33. Cc1nc2cc3nc(C(F)(F)F)[nH]c3cc2[nH]1  0.0754%
34. CC(=O)N1CCc2cc(S(=O)(=O)NCCC(=O)Nc3cccc(C)c3C)ccc21  0.058%
35. CC(=O)c1cccc(NC(=O)C(C)OC(=O)c2cc(=O)[nH]c3ccccc23)c1 (stereo not drawn)  -0.987%
36. CCOCCCn1c(SCC(=O)NC2CCCC2)nc2ccccc2c1=O  -1.74%
37. CCn1cc(C(=O)N2CCN(Cc3ccc4c(c3)OCO4)CC2)c(=O)c2ccc(C)nc21  -1.84%
38. Cc1ccc2c(c1)NC(=O)C(CC(=O)NCCN(C)C)O2 (stereo not drawn)  -2.42%
39. CCCCn1c(SCC(=O)Nc2ccc(NC(C)=O)cc2)nc2ccccc2c1=O  -2.55%
40. COc1cc(OC)c(C#N)c(S(=O)(=O)Cc2ccccc2)c1  -3.9%
41. CCCCn1c(SCC(=O)NC2CCCC2)nc2ccccc2c1=O  -4.43%
42. CCOc1cc(/C=N/NC(=O)CN2CCCCC2)ccc1O  -5.51%
43. O=C(/C=C/C=C/c1ccc2c(c1)OCO2)N1CCCCC1  -8.23%
44. O=C(CNc1ccc2ccccc2c1)N/N=C/c1ccncc1  -8.31%
45. CC(=O)N1c2ccccc2C(C)(C)C2CCC(C)CC21 (stereo not drawn)  -8.9%
46. COc1ccc(C(=O)C2CCCN(C(=O)c3cccs3)C2)cc1F (stereo not drawn)  -8.95%
47. CCOc1cc(/C=N/NC(=O)CN2CCOCC2)ccc1OCc1ccccc1  -9.58%
48. O=C(CSc1nc2ccccc2c(=O)n1CCCO)NC1CC1  -13.4%
49. S=C1NCCc2ccccc2C1c1ccccc1 (stereo not drawn)  -14.5%
50. O=C(Nc1cc(Cl)ccc1N1CCCC1)C1=NN(c2ccccc2)C(=O)CC1  -16.9%
51. Cc1c(NS(=O)(=O)c2ccc(NC3CCCC3)c([N+](=O)[O-])c2)c(=O)n(-c2ccccc2)n1C  -19.7%
52. Cc1ccc(S(=O)(=O)N(CC(=O)NN=C2CCN(C)CC2)c2ccc(C(C)C)cc2)cc1  -21.3%
53. Cc1ccc(S(=O)(=O)N2CCn3cccc3C2C)cc1 (stereo not drawn)  -22.7%
54. Cc1cc(C(=O)C(=O)NC(C)C)c(C)n1-c1ccc([N+](=O)[O-])cc1  -22.8%
55. Cc1ccc2c(c1)NC(=O)C(CC(=O)NCCN(CC(C)C)CC(C)C)O2 (stereo not drawn)  -24.7%
56. Cc1cc(C(=O)C(=O)N(C)C)c(C)n1-c1ccc([N+](=O)[O-])cc1  -25.7%
57. CCC(CNc1cc(OC)cc2cccnc12)NC1CCCCC1 (stereo not drawn)  -26.2%
58. CC(C)CN(CCNC(=O)CC1Oc2ccccc2NC1=O)CC(C)C (stereo not drawn)  -27.7%
59. CCc1ccc(NC(=O)CSc2nc3ccccc3c(=O)n2CCCC(=O)N2CCCC2)cc1  -27.9%
60. COc1cccc(C(=O)C2CCCN(Cc3cccn3-c3cccnc3)C2)c1 (stereo not drawn)  -29%
61. O=C(CN1CCCCC1)N/N=C/c1ccccc1OCc1ccccc1  -30.2%
62. CCN(CC)CCNC(=O)c1ccc2c(c1)NC(=O)c1ccccc1S2  -31.9%
63. O=C(/C=C/c1cccc([N+](=O)[O-])c1)NCc1ccco1  -33%
64. CCN1CCN(c2c(Cl)cccc2NC(=O)c2ccc3c(c2)OCCO3)CC1  -38.4%
65. COc1ccc(C(=O)C2CCCN(Cc3cnc(N4CCCC4)s3)C2)cc1OC (stereo not drawn)  -44%
66. CCOc1cc(/C=N/NC(=O)CN2CCCCC2)ccc1OCc1cccc(Cl)c1  -45.3%
67. COc1ccc(C(=O)C2CCCN(Cc3cnc(N4CCOCC4)s3)C2)cc1F (stereo not drawn)  -47.6%
68. O=C(CCCn1c(SCC(=O)Nc2ccccc2Cl)nc2ccccc2c1=O)NCC1CCCO1 (stereo not drawn)  -48.9%
69. CCN1CCN(c2c(Cl)cccc2NC(=O)c2ccc3nsnc3c2)CC1  -49.5%
70. CCCOc1ccc(/C=N/NC(=O)CN2CCCCC2)cc1OCC  -51.4%
71. CC1c2cccn2CCN1S(=O)(=O)c1ccc(F)cc1 (stereo not drawn)  -52.3%
72. CCC(C)N(CCNC(=O)CC1Oc2ccccc2NC1=O)C1CCCCC1 (stereo not drawn)  -57.7%
73. O=C(c1ccc2c(c1)OCO2)C1CCCN(Cc2cccn2-c2cccnc2)C1 (stereo not drawn)  -58.3%
74. CCOc1cc(/C=N/NC(=O)CN2CCCCC2)ccc1OCc1ccccc1  -59.9%
75. C=CCOc1ccc(/C=N/NC(=O)CN2CCCCC2)cc1OC  -61%
76. COc1ccc(C(=O)C2CCCN(Cc3cccn3-c3cccnc3)C2)cc1OC (stereo not drawn)  -62.9%
77. C=CCN(CC=C)C(=O)C(=O)c1cc(C)n(-c2ccc([N+](=O)[O-])cc2)c1C  -63.4%
78. COc1cc(/C=N/NC(=O)CN2CCCCC2)ccc1OCc1ccccc1  -64.1%
79. CCC(C)N(CCNC(=O)c1ccc2c(c1)NC(=O)c1ccccc1S2)C1CCCCC1 (stereo not drawn)  -66.4%
80. CCc1ccc(NC(=O)CSc2nc3ccccc3c(=O)n2CCCN2CCC(C)CC2)cc1  -67.2%
81. COc1ccc(CN(C(=O)CN2C(=O)NC3(CCC(C)CC3)C2=O)C(C)Cc2cccs2)cc1 (stereo not drawn)  -68.7%
82. CC1CCN(CCCn2c(SCC(=O)Nc3ccccc3Cl)nc3ccccc3c2=O)CC1  -70.8%
83. CCC(C)N(CCNC(=O)CC1Oc2ccc(C)cc2NC1=O)C1CCCCC1 (stereo not drawn)  -71.5%
84. CCN1CCN(c2c(Cl)cccc2NC(=O)c2ccc([N+](=O)[O-])cc2)CC1  -72%
85. CC1CCN(CCCn2c(SCC(=O)NC3CCCC3)nc3ccccc3c2=O)CC1  -77%
86. COc1ccc(C(=O)C2CCCN(Cc3cccn3-c3nccs3)C2)cc1OC (stereo not drawn)  -82%
87. COc1ccc(C(=O)C2CCCN(Cc3cccn3-c3nccs3)C2)cc1F (stereo not drawn)  -83.5%
